Measurements from PubChem BioAssay (NCI).
Several values for one entry are separate records, joined by “and”; a condition that tells them apart may be missing. Identical values can stand only once. This is part of a sample that, as a whole, favours compounds with a hit. Of some 83,000 tested, about 20% had one in any assay.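 Interpretation: 100, growth as untreated; towards 0, rising growth inhibition; 0, no net growth; 0 to -100, cell death. Compounds scoring below 10 were considered active.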 Activity calls are given as the source filed them.

Tested on: MDA-MB-468 breast
Test: NCI-60 one-dose screen, 48 h (100 = growth as untreated, 0 = no growth, -100 = all killed)
Details: 10 µM unless noted

Compound | growth
CC(C)(C)n1cc(-c2ccnc(NCCNS(=O)(=O)c3ccc(Br)cc3)c2)c(-c2cccc(O)c2)n1 | 2.11% (active)
O=C(OCCBr)c1ccc(Cl)c([N+](=O)[O-])c1 | -79.8% (active)
O=C(Nc1ccc(F)cc1)c1ccc(C(=O)Nc2ccc(F)cc2)cc1 | 99.7% (inactive)
N#CSCc1cc(Cl)c(CSC#N)cc1Cl | 66% (inactive)
O=C1Nc2ccccc2/C1=N/N=C/c1c[nH]c2ccccc12 | 84.8% (inactive)
c1cc(NCCCCN2CCOCC2)c2ccc3c(ccc4c(NCCN5CCOCC5)ccnc43)c2n1 | 75.8% (inactive)
C=C(c1ccc(C(=O)O)c(F)c1)c1cc2c(cc1C)C(C)(C)CCC2(C)C | 97.6% (inactive)
CCCC1CCCCN1C(=O)OCC(C)C (configuration not stated) | 97.4% (inactive)
COc1cc2cc3c(nc2cc1OC)CCN3Cc1ccc(NC(=O)Nc2cc(C(F)(F)F)cc(C(F)(F)F)c2)cc1 | 52.9% (inactive)
Cn1ccnc1C(=O)/C=C/c1ccc(CC(=O)Nc2ccc(C(F)(F)F)cc2)cc1 | -6.59% (active)
CCCCCCCCCCCCCC | 110% (inactive)
Cc1ccc(S(=O)(=O)N2CCc3ccc(O)c4c3C2Cc2ccc3c(c2-4)OCO3)cc1 (configuration not stated) | 1.75% (active)
CN(C)c1ccc(-c2c(C#N)c(N)n3nc(N)c(C#N)c3c2C#N)cc1 | 81.3% (inactive)
O=C1/C(=C\c2cn(Cc3ccccc3)c3ccc(Br)cc23)c2ccccc2N1c1c(Cl)cccc1Cl | 84.1% (inactive)
N#Cc1cccc(CN2CCc3ncn(Cc4ccc(Cl)cc4)c(=O)c3C2)c1 | -21.8% (active)
Cc1ccc(S(=O)(=O)N(C)CCCCCC(=O)O)cc1 | 108% (inactive)
CN(C)CC1CCCCCC(CN(C)C)C1=O (configuration not stated) | 15.3% (inactive)
OCC(O)C(O)C(O)C(/C=N/Nc1ccccc1)=N/Nc1ccccc1 (configuration not stated) | 68% (inactive)
CCCOC(=O)n1cccc1 | 106% (inactive)

Compound | growth
S=C(Cc1ccc(-c2ccccc2)cc1)N1CCOCC1 | 90.8% (inactive)
COC(=O)CCCCCN=Cc1c(O)c(O)c(C(C)C)c2cc(C)c(-c3c(C)cc4c(C(C)C)c(O)c(O)c(C=NCCCCCC(=O)OC)c4c3O)c(O)c12 | 26.3% (inactive)
CC1(C)CC[C@]2(C(=O)O)CC[C@]3(C)C(=CC[C@@H]4[C@@]5(C)CC[C@H](NOCCCN)C(C)(C)[C@@H]5CC[C@]43C)[C@@H]2C1 | -45.6% (active)
C#Cc1ccc(NC(=O)Cc2ccc(/C=C/C(=O)c3nccn3C)cc2)cc1 | 33.8% (inactive)
COc1cc(-c2nc3occn3c2-c2ccnc(NCCNS(=O)(=O)c3ccc(Cl)cc3)n2)ccc1F | 63.1% (inactive)
COc1ccc(/C=c2\sc3n(c2=O)C2C(NN=3)N(C)C(=O)N2C)cc1 (configuration not stated) | -8.89% (active)
C=C(C)[C@@H]1CC[C@]2(C(=O)N[C@H](CO)Cc3ccccc3)CC[C@]3(C)[C@H](CC[C@@H]4[C@@]5(C)CCCNC(C)(C)[C@@H]5CC[C@]43C)[C@@H]12 | -90.5% (active)
O=C1N=C(c2c(-c3[nH]c(=O)c4ccc(Br)cc4c3O)c(O)c3ccccc3c2O)C(=O)c2cc(Br)ccc21 | -11.5% (active)
Cc1cc2ccccc2c2cc3ccccc3cc12 | 5.23% (active)
COCCCC/C(=N\OCCN)c1ccc(C(F)(F)F)cc1 | 101% (inactive)
O=C(Cn1cc(CN2CCN(c3ccnc4cc(Cl)ccc34)CC2)nn1)Nc1cccc([N+](=O)[O-])c1 | 92.8% (inactive)
COc1cc(Cn2c(-c3ccccc3)cc3c2-c2oncc2CC3)cc(OC)c1 | -21.4% (active)
CCN(CC)CCOc1ccc(/C=N/Nc2nc3c([nH]2)c(=O)n(C)c(=O)n3C)cc1 | 102% (inactive) and 121% (inactive)
C=C1C(=O)O[C@H]2[C@H]1CC/C(COC(=O)C(=O)c1cn(C)c3ccc(OC)cc13)=C\CC[C@@]1(C)O[C@@H]21 | -63.6% (active)
C=C[C@@H]1C[C@@H]2Cc3c(C)cc(C)cc3N1O2 | 97.9% (inactive)
O=C1CCC(c2c(O)cc(O)c3c(=O)c(O)c(-c4ccc(O)c(O)c4)oc23)N1 (configuration not stated) | 108% (inactive)
Cc1nn(-c2ccccc2)c2nc3c(nc12)C(=O)CCC3 | 88.3% (inactive)
C[C@H](CCCC(=O)NCC#CCN1CCN(C)CC1)[C@H]1CC[C@H]2[C@@H]3CC[C@@H]4CC(=O)CC[C@]4(C)[C@H]3CC[C@]12C | 91% (inactive)
